Test [1] in a line: ovarian cancer cell viability with rucaparib, profiling panel, oncology-focused library, rucaparib conditional (AID 1508598). The note with it: patient-derived ovarian cancer cells, CellTiter-Glo viability, 144 h, stronger effect = lower value. (In ATP-based viability assays light output follows the ATP content of the culture.)
A short description of test [2]: liver-stage malaria parasite growth inhibition, primary screen, cell-based, HepG2, luciferase luminescence, HepG2 viability (AID 624349; in the data active = parasite load remaining mostly below about 12%, no sharp cut-off; inactive = mostly above about 10%;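 also: 100% = mean of DMSO negative control wells on the same plate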). The note with it: P. berghei liver stage in HepG2, luciferase luminescence, concentration not given here; parasite load remaining: stronger effect = lower value; viability: measured here: HepG2 viability without parasites.
Test [3] is described as follows: growth inhibition of DIPG glioma cells, dose response, cell-based, SU-DIPG-XVII, MIPE5.0, CellTiter-Glo, qHTS (AID 1347060; cut-off not given, nearly all actives have AC50 up to about 26 µM;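 also: cells exposed to compound for 48 hours before viability readout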). To be noted: SU-DIPG-XVII viability, CellTiter-Glo ATP luminescence.
Test [4] in a line: growth inhibition of DIPG glioma cells, dose response, cell-based, JHH-DIPG-1, MIPE4.0, CellTiter-Glo, qHTS (AID 1347062; cut-off not given, nearly all actives have AC50 up to about 27 µM;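 also: cells exposed to compound for two days before readout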). To be noted: JHH-DIPG-1 viability, CellTiter-Glo ATP luminescence.
A short description of test [5]: growth inhibition of DIPG glioma cells, dose response, cell-based, SU-DIPG-IV, MIPE4.0, CellTiter-Glo, qHTS (AID 1347063; cut-off not given, nearly all actives have AC50 up to about 30 µM;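 also: compound exposure lasted 48 hours before the viability readout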). To be noted: SU-DIPG-IV viability, CellTiter-Glo ATP luminescence.
A short description of test [6]: viability loss in pontine glioma line – cell-based, SU-DIPG-XXV, MIPE5.0, CellTiter-Glo, qHTS, dose response (AID 1347065; cut-off not given, nearly all actives have AC50 up to about 26 µM;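 also: cells exposed to compound for 48 hours before ATP readout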). The note with it: CellTiter-Glo ATP luminescence.
A short description of test [7]: SU-DIPG-VI glioma cell viability, MIPE4.0 library, CellTiter-Glo luminescence, qHTS (AID 1347066; cut-off not given, nearly all actives have AC50 up to about 30 µM;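 also: cells exposed to compound for 48 hours before readout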). To be noted: CellTiter-Glo ATP luminescence.
A short description of test [8]: JHH-DIPG-1 glioma cell viability, MIPE5.0 library, CellTiter-Glo luminescence, qHTS (AID 1347067; cut-off not given, nearly all actives have AC50 up to about 26 µM;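 also: cells exposed to compound for 48 hours before readout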). To be noted: JHH-DIPG-1 glioma viability, CellTiter-Glo ATP luminescence.
Test [9] can be described thus: SU-DIPG-XXV glioma cell viability, MIPE5.0 library, qHTS (AID 1347068; cut-off not given, nearly all actives have IC50 up to about 30 µM;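 also: cells exposed to compound for 48 hours before viability readout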). (In general: qHTS replaces the single test concentration by a dilution series.)
Test [10] in a line: sensitizers of A549 cells to miR-34 induction, primary screen, imaging, A549 dox-inducible miR-34, nuclei and caspase counts (AID 1347080;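 active = compounds whose cell count with miR-34 switched on is under 0.7 times the count with it off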). The note with it: A549 miR-34 inducible, Hoechst nuclei count, 48 h.
The nature of test [11]: survival rescue of mitochondrial mutant cells in low glucose, primary screen, MELAS cybrids, Rieske KO mouse fibroblasts, CellTiter-Glo (AID 1508586;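 active = mean z-score across replicates of 1.96 or higher in either the MELAS or the Rieske mutant cell line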;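 also: z relative to plate mean and SD of compound and empty wells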).
The nature of test [12]: modifiers of HSF1 nuclear foci, imaging, Selleck Cancer Library (AID 1347162; in the data active = plate-normalised HSF1 focus index below about 0.46). To be noted: human cells, at 10 µM; SSMD: measured here: HSF1 foci SSMD mean; cell count: measured here: cell number; plate-normalised HSF1 focus index: stronger effect = lower value.
[13] abbreviates: at 0.0195 µM, OCI-P5x cells, with rucaparib 20 µM, 100% = cells with rucaparib alone.
Where [14] appears, read: at 0.0195 µM, OCI-P5x cells, without rucaparib.
The mark [15] stands for this setting: at 0.0781 µM, OCI-C5x cells, with rucaparib 10 µM, 100% = cells with rucaparib alone.
Setting [16] is: at 0.0781 µM, OCI-C5x cells, without rucaparib.
Setting [17] is: at 0.0781 µM, OCI-P5x cells, with rucaparib 20 µM, 100% = cells with rucaparib alone.
[18] abbreviates: at 0.0781 µM, OCI-P5x cells, without rucaparib.
Setting [19] is: at 0.313 µM, OCI-C5x cells, with rucaparib 10 µM, 100% = cells with rucaparib alone.
Setting [20] is: at 0.313 µM, OCI-C5x cells, without rucaparib.
Where [21] appears, read: at 0.313 µM, OCI-P5x cells, with rucaparib 20 µM, 100% = cells with rucaparib alone.
The mark [22] stands for this setting: at 0.313 µM, OCI-P5x cells, without rucaparib.
Where [23] appears, read: at 1.25 µM, OCI-C5x cells, with rucaparib 10 µM, 100% = cells with rucaparib alone.
Where [24] appears, read: at 1.25 µM, OCI-C5x cells, without rucaparib.
The mark [25] stands for this setting: at 1.25 µM, OCI-P5x cells, with rucaparib 20 µM, 100% = cells with rucaparib alone.
The mark [26] stands for this setting: at 1.25 µM, OCI-P5x cells, without rucaparib.
[27] abbreviates: at 5 µM, OCI-C5x cells, with rucaparib 10 µM, 100% = cells with rucaparib alone.
Setting [28] is: at 5 µM, OCI-C5x cells, without rucaparib.
Setting [29] is: at 5 µM, OCI-P5x cells, with rucaparib 20 µM, 100% = cells with rucaparib alone.
Where [30] appears, read: at 5 µM, OCI-P5x cells, without rucaparib.
[31] abbreviates: stronger effect = lower value, cell number ratio, induced over uninduced.
Setting [32] is: measured here: relative caspase fold change +Dox/-Dox.
The mark [33] stands for this setting: measured here: total cells with miR-34 induction, stronger effect = lower value.
Where [34] appears, read: measured here: total cells without miR-34 induction.
Where [35] appears, read: MELAS cybrid survival, CellTiter-Glo 48 h, stronger effect = higher value.
Where [36] appears, read: Rieske KO mouse fibroblast survival, CellTiter-Glo 72 h.

A word on the viability: it is a read-out of living cells in per cent, often relative to untreated cells. By AC50 is commonly meant the concentration giving half of the maximal activity seen. As a reminder, the IC50 is the concentration that gives 50% inhibition.

SMILES strings stand for the structures. Inconclusive results are not listed. Active and inactive are the calls of the source.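 The calls were made as follows, unless noted: active = normalized viability below 100% at a tested concentration; inactive = the rest.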

`NC1(c2ccc(-c3nc4ccn5c(=O)[nH]nc5c4cc3-c3ccccc3)cc2)CCC1`: the viability in test [1] (setting [13]) is 100% (inactive); in [1] (setting [14]), 104% (inactive); in test [1] (setting [15]), 119% (inactive); in [1] (setting [16]), 133% (inactive); in test [1] (setting [17]), 98.1% (active); in test [1] (setting [18]), 98.2% (active). The viability in test [1] (setting [19]) is 131% (inactive); in test [1] (setting [20]) it was 141% (inactive); in test [1] (setting [21]), 90.4% (active); in test [1] (setting [22]), 110% (inactive); in test [1] (setting [23]) it was 107% (inactive); in [1] (setting [24]), 150% (inactive). For the same compound, the viability in test [1] (setting [25]) was 88.6% (active); in [1] (setting [26]), 103% (inactive); in test [1] (setting [27]), 134% (inactive); in test [1] (setting [28]) it was 144% (inactive); in test [1] (setting [29]) it was 104% (inactive); in [1] (setting [30]), 106% (inactive).

For the compound `O=C1NCCc2[nH]c(-c3ccncc3)cc21`, in test [2], the parasite load remaining was 110% (inactive). For the same compound, the viability in [2] turned out to be 61.5%. Besides, the AC50 in [3] was 3.72 µM (active); in test [4] it was 3.32 µM (active); in test [5], 2.64 µM (active); in [6], 2.09 µM (active); in test [8] it was 3.32 µM (active). For the same compound, in [7], the outcome was inactive. For the same compound, the concentration for half-maximal inhibition (IC50) in test [9] was 5.25 µM (active). Also, the fold change in test [10] (setting [31]) is 1.04 (inactive); in test [10] (setting [32]), 0.743. Also, the cell count came to 2250 in test [10] (setting [33]) and 2160 in test [10] (setting [34]). For the same compound, the z-score in test [11] (setting [35]) was 0.826 (inactive); in test [11] (setting [36]), -3.11.

Consider `Cn1cncc1[C@@](N)(c1ccc(Cl)cc1)c1ccc2c(c1)c(-c1cccc(Cl)c1)cc(=O)n2C`, for which the half-maximal activity concentration (AC50) in test [3] is 33.2 µM (active); in test [4], 23.5 µM (active); in test [5], 8.33 µM (active); in [6], 16.6 µM (active); in test [7], 18.7 µM (active); in test [8] it was 18.6 µM (active). Besides, the fold change in test [10] (setting [31]) was 1.1 (inactive); in test [10] (setting [32]), 0.725. Moreover, the figures for the cell count in [10] (setting [33]), in test [10] (setting [34]) and in [12] were 5030, 4560 and 4640, respectively. Further, the SSMD in test [12] is -8.89. Moreover, in [12], the plate-normalised HSF1 focus index was 0.564 (inactive). For the same compound, the z-score in [11] (setting [35]) was -0.557 (inactive); in test [11] (setting [36]), -0.393. The viability in test [1] (at 0.000305 µM, OCI-C5x cells, with rucaparib 10 µM, 100% = cells with rucaparib alone) is 113% (inactive); in [1] (at 0.000305 µM, OCI-C5x cells, without rucaparib), 115% (inactive); in test [1] (at 0.000305 µM, OCI-P5x cells, with rucaparib 20 µM, 100% = cells with rucaparib alone), 102% (inactive); in test [1] (at 0.000305 µM, OCI-P5x cells, without rucaparib), 113% (inactive); in test [1] (at 0.00122 µM, OCI-C5x cells, with rucaparib 10 µM, 100% = cells with rucaparib alone), 118% (inactive); in test [1] (at 0.00122 µM, OCI-C5x cells, without rucaparib), 111% (inactive). Further, the viability in test [1] (at 0.00122 µM, OCI-P5x cells, with rucaparib 20 µM, 100% = cells with rucaparib alone) is 103% (inactive); in test [1] (at 0.00122 µM, OCI-P5x cells, without rucaparib), 109% (inactive); in test [1] (at 0.00488 µM, OCI-C5x cells, with rucaparib 10 µM, 100% = cells with rucaparib alone), 115% (inactive); in test [1] (at 0.00488 µM, OCI-C5x cells, without rucaparib), 122% (inactive); in [1] (at 0.00488 µM, OCI-P5x cells, with rucaparib 20 µM, 100% = cells with rucaparib alone) it was 107% (inactive); in test [1] (at 0.00488 µM, OCI-P5x cells, without rucaparib), 107% (inactive). Moreover, the viability in [1] (at 0.0195 µM, OCI-C5x cells, with rucaparib 10 µM, 100% = cells with rucaparib alone) is 114% (inactive); in test [1] (at 0.0195 µM, OCI-C5x cells, without rucaparib), 123% (inactive); in [1] (setting [13]), 98.9% (active); in test [1] (setting [14]), 85.9% (active); in test [1] (setting [15]), 111% (inactive); in [1] (setting [16]), 121% (inactive). The viability in test [1] (setting [17]) is 92.4% (active); in test [1] (setting [18]), 67.4% (active); in [1] (setting [19]) it was 113% (inactive); in test [1] (setting [20]), 99.3% (active); in [1] (setting [21]) it was 74.4% (active); in [1] (setting [22]) it was 66.7% (active). Also, the viability in [1] (setting [23]) was 101% (inactive); in [1] (setting [24]), 104% (inactive); in [1] (setting [25]), 23.5% (active); in test [1] (setting [26]), 28.3% (active); in test [1] (setting [27]) it was 1.75% (active); in [1] (setting [28]), 5.47% (active). In addition, the viability in test [1] (setting [29]) was 0.988% (active); in test [1] (setting [30]), 1.42% (active).

For the compound `C[C@@H]1COC(Nc2ccc3ncnc(Nc4ccc(OCc5nccs5)c(Cl)c4)c3c2)=N1`, the concentration at half-maximal activity (AC50) in test [3] is 20.9 µM (active); in test [4] it was 18.7 µM (active); in test [5] it was 16.6 µM (active); in test [6], 20.9 µM (active). Also, the IC50 in test [9] is 23.5 µM (active).

Values taken from PubChem BioAssay.
